Sampled rows, rich in hits. Any-hit rate of the full collection: about 12%.
JMJD2A Tudor inh: qHTS Assay for Inhibitors of JMJD2A-Tudor Domain | Lysine-specific demethylase 4A (Homo sapiens), O75164 | AlphaScreen JMJD2A-Tudor / H3K4me3 peptide binding | Potency, µM (top dose mostly 114 µM), without a hit: at the top dose activity change, negative = inhibition, actives largely listed as inhibitors | hit rate 4.4% among 390,000 | AID 504339, 2011; also: potency is read from the fitted curve at half-maximal effect; % is scaled to controls: 0 for no effect and ±100 for the full control effect; nearly all actives have a fitted effect of over 50% in size
G9a block: qHTS Assay for Inhibitors of Histone Lysine Methyltransferase G9a. G9a H3K9 monomethylation, AlphaScreen, 2 h. Potency, µM (series often up to 102 µM), without a hit: at the highest dose activity, negative = inhibition, most hits filed as inhibitors. hit rate 8.8% among 350,000. Histone-lysine N-methyltransferase EHMT2 (Homo sapiens), Q96KQ7. AID 504332, 2011; also: potency is read from the fitted curve at half-maximal effect; % is scaled to controls: 0 for no effect and ±100 for the full control effect; nearly all actives have a fitted effect of over 75% in size
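Compounds were preincubated with 20 nM G9a for 15 min, after which biotinylated H3K9 peptide (500 nM) and SAM (20 uM) started a 2 h room-temperature reaction. Monomethylated product was quantified by antibody-based AlphaScreen chemiluminescence.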
PLK1 PBD block: qHTS for Inhibitors of PLK1-PDB (polo-like kinase 1 - polo-box domain): Primary Screen; hit rate 2.8% among 360,000; Serine/threonine-protein kinase PLK1 (Homo sapiens), P53350; Potency, µM, for the others: max response, negative = inhibition, hits mostly inhibitors; Plk1 PBD binding of FITC phosphopeptide, fluorescence polarization; also: potency is read from the fitted curve at half-maximal effect; series mostly up to about 57 µM; % is scaled to controls: 0 for no effect and ±100 for the full control effect; nearly all actives have a fitted effect of over 65% in size
PI5P4Ka inh: qHTS for Inhibitors of phosphatidylinositol 5-phosphate 4-kinase (PI5P4K) | Phosphatidylinositol 5-phosphate 4-kinase type-2 alpha (Homo sapiens), P48426 | PI5P4Kalpha enzyme, ADP-Glo luminescence, 60 min; hits give low values | max response, % | hit rate 1.2% among 330,000 | AID 652105, 2013; active = max response of -50% or lower; inconclusive = between -30% and -50%; inactive = -30% or higher; also: value at the top dose of about 77 µM; % is scaled to controls: 0 for no effect and ±100 for the full control effect
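qHTS, 1536-well: enzyme/substrate mix, compound by pin tool, 5 microM ATP final; RT 60 min; ADP-Glo reagents 1 (45 min) then 2 (30 min); luminescence.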
BAZ2B block: qHTS Assay for Inhibitors of BAZ2B; AlphaScreen BAZ2B-H3K14Ac peptide displacement; Potency, µM (titrated, usually from 114 µM), for inactives: at the highest dose activity change, negative = inhibition, most hits filed as inhibitors; hit rate 4.4% among 360,000; AID 504333, 2011; also: potency is read from the fitted curve at half-maximal effect; % is scaled to controls: 0 for no effect and ±100 for the full control effect; nearly all actives have a fitted effect of over 60% in size
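In this displacement format the biotinylated H3(5-23) peptide acetylated at Lys14 serves as ligand at 50 nM, with BAZ2B at 50 nM in PBS pH 7.4 containing 0.01% Tween-20. Donor and acceptor beads are 10 ug/mL final.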
HP1b chromo inh: HTS for Inhibitors of HP1-beta Chromodomain Interactions with Methylated Histone Tails; AID 540317, 2011; AlphaScreen HP1-beta / biotin-H3K9me3 peptide binding; hit rate 0.56% among 390,000; Potency, µM (titrated, usually from 114 µM), for inactives: at the top dose activity change, negative = inhibition, actives largely listed as inhibitors; Chromobox protein homolog 1 (Homo sapiens), P83916; also: potency is read from the fitted curve at half-maximal effect; nearly all actives have a fitted effect of over 70% in size
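Compound inhibition of the preformed complex between 50 nM HP1-beta and 50 nM biotinylated H3K9me3 peptide was read by AlphaScreen. Buffer was PBS pH 7.4 with 0.01% Tween-20. Incubations ran 30 min at room temperature, with 10 ug/mL donor/acceptor beads.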
ADP-Glo counter: qHTS for Inhibitors of PI5P4K: ADP-Glo counter assay; ADP-Glo detection counter-screen, luciferase luminescence, no enzyme; 1,100 tested, under 10 active; shares compounds with PI5P4Ka inh; Potency, µM (highest dose often 76.9 µM), for inactives: at the top dose activity change, negative = inhibition, actives largely listed as inhibitors
The depositor's hits bear a star; ? = inconclusive; . = no result given; [ ] = remark or other dose. Unless noted, calls follow the shape of the dose curve; as a rule, active = well fitted curve in the direction sought with a large enough effect; inconclusive = small, poorly fitted or top-dose-only effect, or another doubt; inactive = no such curve, though single readings can be large; an effect the other way counts as inactive or inconclusive.

SMILES | JMJD2A Tudor inh | G9a block | PLK1 PBD block | PI5P4Ka inh | BAZ2B block | HP1b chromo inh | ADP-Glo counter
O=C(Nc1sc2c(c1C(=O)O)CCC2)c1ccccc1Cl | ? | 8%[0.501 µM] | -11% | -59* | 3% | 7% | -8%
COc1ccccc1Nc1ccc2c(O)cc(S(=O)(=O)O)cc2c1 | 20µM* | . | 11µM* | -102* | . | 22µM* | 2%
Cc1ccc(C)c(NC(=O)CN(C)C(=O)c2cccc(-n3cccc3)c2)c1 | 16µM* | 40µM* | ? | -60* | 25µM* | 45µM* | -1%
COc1ccc(S(=O)(=O)O)cc1P(=O)(c1ccccc1)c1ccccc1 | -17% | 3% | -3% | 2 | -13% | 16% | .
COc1ccccc1NC(=O)CSc1nnc(CC(=O)Nc2ccccc2F)n1C | -17% | 43% | 2% | -1 | 5% | -2% | .
COCCN(C(=O)COC(=O)c1cc2c(s1)CCCC2)c1c(N)n(Cc2ccccc2)c(=O)[nH]c1=O | -23% | -40%[59 µM] | -2% | -56* | -9% | 3% | -3%
COC(=O)N1[C@H](Cc2ccccc2)C=C[C@]1(C)C(=O)NCc1ccccn1 | -28% | ? | 2% | 4 | -31% | 39% | .
O=CNC1(c2ccccc2)CCCCC1 | -11% | . | -4% | 2 | . | 17% | .
COc1cc2nc(COc3ccccc3[N+](=O)[O-])oc(=O)c2cc1OC | -23% | 19%[59 µM] | -22% | -57* | -6% | ? | 2%
CCOC(=O)c1ccc(NC2=CC(=O)C(=O)c3ccccc32)cc1 | ? | ? | -27% | -2 | ? | ? | .
O=C(N[C@@H](Cc1ccccc1)C(=O)OCc1ccccc1)c1nc[nH]c1C(=O)NC(c1ccccc1)c1ccccc1 | -22% | 8%[12.7 µM] | -7% | 7 | -30% | 33% | -2%
COc1ccccc1Cc1c(-c2ccco2)nc2cc(C)c(Br)c(C)n12 | . | . | ? | -64* | . | . | -1%
O=C(Cn1cncn1)NCc1ccccc1Br | -1% | 75%[59 µM] | -6% | -62* | -2% | 26% | -2%
CN1c2ccccc2C(C)(C)C12CC(CCl)=NO2 (stereo not drawn) | -21% | -10%[2.33 µM] | -5% | 1 | -6% | 23% | .
Cc1cc2nc(-c3ccco3)c(Cc3cccc(Cl)c3)n2c(C)c1Br | . | . | ? | -56* | . | . | -1%
Cc1ccc(Cn2c(CO)cnc2SCC(=O)Nc2ccc(C)c(Cl)c2)cc1 | -20% | ? | . | . | ? | -22%[57 µM] | .
CN(CC(=O)Nc1c(Cl)cccc1Cl)C(=O)c1cccc(-n2cccc2)c1 | 14µM* | 3%[0.501 µM] | ? | -78* | 35µM* | 32µM* | 1%
COC(=O)c1c(NC(C)=O)sc(C(=O)Nc2ccccc2)c1C | -11% | 8% | -5% | ? | -14% | 0% | 2%
COc1ccc(CNC(=O)CCn2c(=O)c3cccn3c3ccc(F)cc32)cc1OC | 3% | 4%[59 µM] | . | . | -13% | 67% | .
Cc1cc(OCCCn2ccnc2)cc(C)c1Cl | ? | ? | -2% | . | . | 17% | .
CC1CN(CCS(=O)(=O)c2cc(Cl)ccc2Cl)CC(C)O1 (stereo not drawn) | 1% | -12% | 2% | -1 | 2% | 18% | .
COc1ccc(C2NC(=O)NC(C)=C2C(=O)OCC2CCCCC2)cc1OC (stereo not drawn) | -13% | 27% | -1% | -3 | -28% | 24% | .
C1=C(c2ccc(-c3ccccc3)cc2)Nc2ncnn2C1c1ccco1 (stereo not drawn) | -27% | 32µM* | 4.7µM* | -56* | -12% | 24% | -11%
CC1CC(=O)N(c2ccc(C(C)C)cc2)C(=O)C1 | -6% | . | -13% | 0 | 23% | 36% | .
O=S(=O)(c1ccccc1F)N1CCN(c2nc(-c3cccnc3)nc3ccccc23)CC1 | -34% | 14%[12.7 µM] | -5% | -3 | -9% | 46% | .
SMILES | JMJD2A Tudor inh | G9a block | PLK1 PBD block | PI5P4Ka inh | BAZ2B block | HP1b chromo inh | ADP-Glo counter
CCC(=O)Nc1ccc(NC(=S)NC(=O)/C=C/c2ccco2)cc1 | ? | -9%[0.501 µM] | ? | -19 | -31% | -9% | .
COc1ccccc1-c1nc(SCC(=O)NCc2ccccc2)c2c(=O)n(C)c(=O)n(C)c2n1 | -2% | 2%[59 µM] | . | . | 4% | 20%[57 µM] | .
CC1CCN(S(=O)(=O)c2ccc3c(c2)N(CC(=O)Nc2ccc(F)c(Cl)c2)C(=O)CO3)CC1 | 0% | 6%[59 µM] | . | . | 1% | 56% | .
CCN(CC(=O)Nc1ccc(NC(C)=O)cc1)C(=O)/C=C/c1cccs1 | -6% | 4%[59 µM] | 0% | -5 | 1% | 37% | .
CCN(C[C@H]1N[C@@](Cc2ccccc2)(C(=O)OC)[C@H]2C(=O)N(Cc3ccccc3)C(=O)[C@@H]12)C(=O)Nc1ccc(Cl)cc1 | -12% | . | -5% | -3 | . | 37% | .
Cn1c(=O)c2c(nc(SCC(=O)Nc3ccc(F)cc3)n2Cc2ccccc2F)n(C)c1=O | -4% | -35%[59 µM] | . | . | -11% | 20% | .
CCCCOc1cccc(C2c3c(-c4cc(C)ccc4O)n[nH]c3C(=O)N2CCOC)c1 (stereo not drawn) | ? | -3%[59 µM] | . | . | -34% | 12% | .
CCOC(=O)Cc1cc(=O)n2[nH]c(-c3ccccc3)c(-c3ccccc3)c2n1 | -19% | -7% | -28% | -50* | 1% | 25% | 3%
Cc1ccn2c(=O)nc(SCC(=O)NCc3ccccc3Cl)nc2c1 | -28% | ? | -11% | -59* | -32% | 4% | -4%
COCc1nnc(NC(=O)CCCOc2ccccc2)s1 | -26% | 5%[12.7 µM] | -2% | 4 | -2% | 37% | .
O=S(=O)(O)c1cc(O)c2cc(Nc3ccccc3)ccc2c1 | 14µM* | . | 19µM* | -69* | . | 35µM* | -6%
COc1ccc(-c2cc(CNc3nc(NC(C)C)nc4cc(-c5ccccc5)sc34)on2)cc1 | . | . | 5% | . | . | . | -15%
S=C(NCc1ccccc1)N1CCc2ccccc2C1 | 4%[57.1 µM] | 1% | -6% | -93* | 25% | 56% | 6%
